The panel holds about 79,000 compounds, 15% with a hit somewhere; the sample as a whole holds those more often. Rule as the data show it: active = growth inhibition above about 70%; inactive = the rest.
Key:
[1] = NCI Yeast Anticancer Drug Screen. Data for the rad50 strain (AID 155);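 also: 0% = growth of vehicle-only cultures of the same strain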; conditions: S. cerevisiae rad50 strain growth inhibition; at 50.0 µM; hits give high values
Summary of the method: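 Inhibition values express reduced yeast growth in compound-treated cultures relative to vehicle-treated controls.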

[2] = NCI Yeast Anticancer Drug Screen. Data for the mec2-1 strain (AID 157); conditions: S. cerevisiae mec2-1 strain, at 50.0 µM, hits give high values
Summary of the method: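 Each compound was tested on mec2-1 yeast, a strain altered in DNA damage repair or cell cycle control. Growth inhibition is reported relative to vehicle.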

[3] = NCI Yeast Anticancer Drug Screen. Data for the sgs1 mgt1 strain (AID 161);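 also: 0% = growth of cultures given vehicle only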; conditions: S. cerevisiae sgs1 mgt1 strain, at 50.0 µM, hits give high values
Summary of the method: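 Test agents were incubated with a DNA-repair-mutant yeast strain. Growth was then read and compared against vehicle-treated controls.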

[4] = NCI Yeast Anticancer Drug Screen. Data for the cln2 rad14 strain (AID 165);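 also: 0% = growth equal to vehicle treated cultures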; conditions: S. cerevisiae cln2 rad14 strain, at 50.0 µM, hits give high values
Summary of the method: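 Test compounds were added to cln2 rad14 yeast cultures; inhibition of growth was then determined by comparison with vehicle treatment.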

[5] = NCI Yeast Anticancer Drug Screen. Data for the bub3 strain (AID 167); conditions: S. cerevisiae bub3 mutant strain, at 50.0 µM, hits give high values
Summary of the method: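 Steps: expose the mutant yeast strain to compound; grow alongside vehicle-treated cultures; measure growth; express inhibition against the vehicle cultures.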

[6] = NCI Yeast Anticancer Drug Screen. Data for the mlh1 rad18 strain (AID 175); conditions: S. cerevisiae mlh1 rad18 strain growth inhibition; at 50.0 µM; hits give high values
Summary of the method: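 Inhibition values reflect reduced growth of mutant yeast versus vehicle-treated controls following compound exposure; the mutations affect DNA damage repair.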

Measured: growth inhibition

C=CCOC(=O)CCCCC
inactive: [1] 5% | [2] -2.7% | [3] 2.65% | [4] 7.9% | [5] -3.65% | [6] 0.75%

COc1ccccc1NC(=O)CCl
inactive: [1] 17.8% | [2] 24.9% | [3] 24.4% | [4] 18.8% | [5] 28.5% | [6] 36.2%

CCOc1ccccc1NC(=O)C(Br)C(Br)c1ccccc1 (stereo unspecified)
inactive: [1] -1.1% | [2] 0.65% | [3] 30.9% | [4] -20.9% | [5] 20.1% | [6] 42.3%

COc1ccc2c(c1)CCc1c(C(C)=O)c3ccccc3n1C2
inactive: [1] 19.8% | [2] -13.3% | [3] 46.4% | [4] 15.2% | [5] 47.1% | [6] 2.15%

Cc1cc(N=Nc2ccccc2)c2cccnc2c1N
inactive: [1] -3.85% | [2] -4.2% | [3] -7.5% | [4] 11.6% | [5] -5.15% | [6] 14.7%

CN(C)CC(=O)N1CCc2c([nH]c3ccccc23)C1c1cccnc1 (stereo unspecified)
inactive: [1] -44.9% | [2] -10.2% | [3] 3.6% | [4] -3.1% | [5] -15.3% | [6] -16.9%

COc1ccccc1NC(=O)NCCCCCCNC(=O)Nc1ccccc1OC
inactive: [1] -25.6% | [2] -2.55% | [3] 2.1% | [4] -39.9% | [5] 0.85% | [6] 13.4%

CCCCCC[C@H](C/C=C\CCCCCCCC(=O)OCCCC)OC(C)=O
inactive: [1] -14.7% | [2] 0.2% | [3] -10.2% | [4] -14.2% | [5] -29.4% | [6] -8.8%

C[N+](C)(C)CCOC(=O)C(c1ccccc1)C1(O)CCCC1 (stereo unspecified)
inactive: [1] 33.6% | [2] -16.1% | [3] 12.7% | [4] -24.4% | [5] -1.7% | [6] 22.3%

CC(C)(C)CC(C)(C)N1CNC(=S)NC1
inactive: [1] 19% | [2] -1.95% | [3] 18.3% | [4] 10.8% | [5] 21.8% | [6] 16.8%

C=CCOC(=O)CCC(=O)OCC=C
inactive: [1] 3.45% | [2] 6.2% | [3] -4.65% | [4] -15.4% | [5] 5.8% | [6] -4.35%

Clc1cc(Cl)nc(Nc2ccc3c(c2)CCC3)n1
inactive: [1] 23.9% | [2] 10.2% | [3] -1.15% | [4] -4.2% | [5] 3.9% | [6] 39.5%

CC(Cl)C(O)C#N (stereo unspecified)
inactive: [1] -25.1% | [2] -3.35% | [3] -10.8% | [4] -8.2% | [5] 1.6% | [6] -16.2%

CC(C)(C)NC(=O)c1cccc(C(N)=O)n1
inactive: [1] -10.4% | [2] -16.1% | [3] -11.8% | [4] -21.6% | [5] -4.25% | [6] -0.6%

CN1C2C=CC(=O)C1C1C(=O)N(c3ccccc3)C(=O)C12 (stereo unspecified)
inactive: [1] 25.2% | [2] 45.1% | [3] 54% | [4] 31.4% | [5] 23.8% | [6] 27.1%

O=C(O)/C=C/C=C/c1ccccc1
inactive: [1] 8.9% | [2] 8.95% | [3] 49.9% | [4] -2.7% | [5] 16.4% | [6] 32.8%

COc1ccc(CCNC(=O)CC2CCN(Cc3ccccc3)CC2)cc1OC
inactive: [1] 3.65% | [2] 1.15% | [3] 5.2% | [4] -3.75% | [5] -3.45% | [6] -1.5%

CC(C)C/C(CC(=O)CCC(=O)Nc1ccccc1[N+](=O)[O-])=N\NC(=O)c1cc2ccccc2cc1O
inactive: [1] 17.8% | [2] 24.1% | [3] -11.8% | [4] 26.2% | [5] 9.8% | [6] 29.9%

CCOC(=O)c1ccc(Nc2nc3ccccc3o2)cc1
inactive: [1] 5% | [2] -7.6% | [3] 9.05% | [4] -14.2% | [5] -0.95% | [6] 1.7%

COC(=O)NC(C(F)(F)F)(C(F)(F)F)P1(=O)OCCCO1
inactive: [1] 54.5% | [2] 59.9% | [3] 26.3% | [4] 43% | [5] 54% | [6] 37.6%

CC(=O)Nc1cccc(Oc2ccc(Cl)cc2[N+](=O)[O-])c1
inactive: [1] 13% | [2] -6.6% | [3] -2.75% | [4] -5.2% | [5] 2.35% | [6] 7.95%

Cc1cccc(C(C)(C)C)c1NC(=O)C(=O)Cc1nc2ccccc2s1
inactive: [1] -12.1% | [2] 7.05% | [3] 5.6% | [4] -41.7% | [5] 5.4% | [6] 18.2%

CCc1nc2cc(F)ccc2[nH]c1=O
inactive: [1] 17.3% | [2] 24.2% | [3] 28.9% | [4] 21.4% | [5] 40.9% | [6] -7.55%

c1ccc2[nH]cnc2c1
inactive: [1] 7.85% | [2] -1.55% | [3] 0.65% | [4] -4.4% | [5] 8.7% | [6] -46.8%

O=C(Nc1cccc(Cl)c1)c1cc2cc(N=Nc3ccc(Br)cc3)ccc2oc1=O
inactive: [1] 36.4% | [2] 33.6% | [3] 27% | [4] 29.1% | [5] 9.45% | [6] 18.2%

OC1CCCCC2CC2C1O (stereo unspecified)
inactive: [1] 9.25% | [2] -2.8% | [3] 6.8% | [4] -44.7% | [5] 3.55% | [6] -5.65%

CN(C)CC(N)C(=O)O (stereo unspecified)
inactive: [1] -4.35% | [2] -13.1% | [3] -12.2% | [4] -13.6% | [5] -21.3% | [6] -18.6%

CCOC(=O)CC1CC(C)(C(=O)OCC)C(=O)CC1=O (stereo unspecified)
inactive: [1] -21.1% | [2] -4.9% | [3] -11% | [4] 8.35% | [5] 7.5% | [6] 0%

O=C(O)c1c2c(nc3ccccc13)CCC2
inactive: [1] 2.55% | [2] -9.75% | [3] 6.35% | [4] -14.5% | [5] 12.2% | [6] -8.4%

O=S(=O)(O)CC(O)CSSCC(O)CS(=O)(=O)O (stereo unspecified)
inactive: [1] 33.2% | [2] -3.55% | [3] 8.25% | [4] -4.05% | [5] 1.4% | [6] -9.1%

CN(N=O)C(=O)NC(CCCCNC(=O)OCc1ccccc1)C(=O)OCc1ccccc1 (stereo unspecified)
inactive: [1] 5.95% | [2] -10.1% | [3] -2.8% | [4] -22.4% | [5] 11.6% | [6] -11.2%

Cc1nn(C(=O)c2ccccc2O)c2c1C(c1ccc(O)cc1)SC(N)=N2 (stereo unspecified)
inactive: [1] 16.1% | [2] 1.95% | [3] 29.4% | [4] 1.65% | [5] 43.6% | [6] 6.65%

O=C(CC(C(=O)c1ccsc1)c1cccs1)c1cccs1 (stereo unspecified)
inactive: [1] 50.9% | [2] 14.2% | [3] 57.3% | [4] 36.4% | [5] 59.6% | [6] 33.8%

CC(C)N(CSc1ccc([N+](=O)[O-])cc1)CSc1ccc([N+](=O)[O-])cc1
inactive: [1] 12.3% | [2] 5.75% | [3] 4.1% | [4] -4.1% | [5] -4.7% | [6] -1%

O=C(Nc1ccc(Cl)c(Cl)c1)C(Cl)Cl
inactive: [1] 23.5% | [2] 15.1% | [3] 50.5% | [4] 30.2% | [5] 39.1% | [6] 10.3%

N#CCCNCCNCCC#N
inactive: [1] -30.8% | [2] -2.25% | [3] -18.1% | [4] -68.2% | [5] -26.1% | [6] -26.4%

Cc1ccc(NC(=O)CSc2nnc(-c3ccc(N=Cc4ccc(Cl)cc4)cc3)o2)cc1
inactive: [1] 2.3% | [2] -36.9% | [3] 12.5% | [4] -59.8% | [5] -15.8% | [6] 18.6%

CC1OC(OCC2OC(Oc3ccc4c(=O)c(-c5ccc6c(c5)OCO6)coc4c3)C(O)C(O)C2O)C(O)C(O)C1O (stereo unspecified)
inactive: [1] 15.1% | [2] 3.15% | [3] 12.6% | [4] 28.1% | [5] 20.4% | [6] 8.85%

O=C1NCCCCC1CC/C=C/c1ccccc1 (stereo unspecified)
inactive: [1] -13.7% | [2] -23.2% | [3] -3.7% | [4] -9.6% | [5] 32.5% | [6] -5.85%

COc1ccc(C(=Cc2cc(OC(C)=O)c3ccccc3c2OC(C)=O)c2ccc(OC)cc2)cc1
inactive: [1] 13.1% | [2] -8.8% | [3] -8% | [4] -15.9% | [5] 3.7% | [6] -0.5%

CC(C)CCOC(=O)c1ccc(C(C)C)cc1
inactive: [1] 7.65% | [2] 9.85% | [3] -0.35% | [4] -17.7% | [5] 46.6% | [6] 5.3%
